# Measured values as given in the supplement of paper PMC8866396.
# ± gives the standard deviation of the averaged measurements.
# Tests used:
# IL-6-GFP PC-9GR = assay: cell viability (CCK-8 OD) relative to DMSO control (fraction of control); higher = more viable cells; settings: compound concentration: 10 uM; treatment time: 48 h
# In short: (§1)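 PC-9 and PC-9GR lung cancer cells overexpressing IL-6-GFP from a lentiviral construct were plated at 3000 cells/well in 96-well plates. Each compound from a purchased 510-compound library was added at a final 10 μM for 48 h, with a parallel plate set used for GFP imaging. Viability was measured by CCK-8 absorbance and expressed as each well's optical density divided by the vehicle (DMSO) control well, from two independent replicates.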
# IL-6-GFP PC-9 = assay: as above; settings: compound concentration: 10 uM; treatment time: 48 h
# In short: as §1
Structure (SMILES),cell viability (IL-6-GFP PC-9GR),cell viability (IL-6-GFP PC-9)
Nc1nc(N)c2nc(-c3ccccc3)c(N)nc2n1 [Triamterene],0.591 ± 0.14,0.842 ± 0.038
CCN(CC)CCNC(=O)c1c(C)[nH]c(/C=C2\C(=O)Nc3ccc(F)cc32)c1C [Sunitinib],0.573 ± 0.2,0.911 ± 0.27
COc1cc(C2c3cc4c(cc3C(OC3OC5COC(C)OC5C(O)C3O)C3COC(=O)C23)OCO4)cc(OC)c1O (configuration not stated) [Etoposide],0.779 ± 0.033,0.537 ± 0.17
CCC(C(=O)O)c1ccc(N2Cc3ccccc3C2=O)cc1 (configuration not stated) [Indobufen],0.908 ± 0.059,1.11 ± 0.049
CC(C)C(=O)Nc1ccc([N+](=O)[O-])c(C(F)(F)F)c1 [Flutamide],1.18 ± 0.054,1.2 ± 0.53
O=C(O)CCCN1CCC(OC(c2ccc(Cl)cc2)c2ccccn2)CC1 (configuration not stated) [Bepotastine],0.797 ± 0.031,1.06 ± 0.18
CCCCCCNC(=O)n1cc(F)c(=O)[nH]c1=O [Carmofur],0.934 ± 0.022,0.906 ± 0.14
Cc1ccc(=O)n(-c2ccccc2)c1 [Pirfenidone],1.24 ± 0.21,1.07 ± 0.31
CC(=O)OC1C(=O)C2(C)C(O)CC3OCC3(OC(C)=O)C2C(OC(=O)c2ccccc2)C2(O)CC(OC(=O)C(O)C(NC(=O)c3ccccc3)c3ccccc3)C(C)=C1C2(C)C (configuration not stated) [Paclitaxel],0.576 ± 0.036,0.57 ± 0.026
CC1CC2C3CCC4=CC(=O)C=CC4(C)C3(F)C(O)CC2(C)C1(O)C(=O)CO (configuration not stated) [Betamethasone],1.24 ± 0.11,1.29 ± 0.29
CC/C(=C(/CC)c1ccc(O)cc1)c1ccc(O)cc1 [Diethylstilbestrol],1.13 ± 0.038,1.18 ± 0.19
O=C(O)c1ccccc1O.[NaH] [Sodium salicylate],1.02 ± 0.2,1.03 ± 0.12
N#CC1(c2ccc(NC(=O)c3cccnc3NCc3ccncc3)cc2)CCCC1 [Apatinib],0.0432 ± 0.2,1.177 ± 0.0032
"O=c1[nH]cc(F)c(=O)[nH]1 [Fluorouracil (5-Fluoracil, 5-FU)]",0.731 ± 0.011,0.537 ± 0.12
CC(=O)OC1CCC2(C)C(=CCC3C2CCC2(C)C(c4cccnc4)=CCC32)C1 (configuration not stated) [Abiraterone Acetate],1.48 ± 0.41,0.929 ± 0.21
CC(C(=O)O)c1ccc(-c2ccccc2)c(F)c1 (configuration not stated) [Flurbiprofen],1.04 ± 0.39,0.9552 ± 0.0084
COc1cc2ncnc(Nc3ccc(F)c(Cl)c3)c2cc1OCCCN1CCOCC1 [Gefitinib (ZD1839)],0.9 ± 0.06,0.664 ± 0.061
CC(=O)[N-]S(=O)(=O)c1ccc(N)cc1.[Na+] [Sulfacetamide Sodium],0.982 ± 0.12,1.1 ± 0.014
O=C1CCCC2C3CCC[N+]4([O-])CCCC(CN12)C34 (configuration not stated) [Oxymatrine],1.47 ± 0.16,1.33 ± 0.068
O=C(Nc1ccc(O)cc1)c1ccccc1O [Osalmid],1.3 ± 0.45,1.25 ± 0.1
CC1(C)CCC(C)(C)c2cc(NC(=O)c3ccc(C(=O)O)cc3)ccc21 [Tamibarotene],1.55 ± 0.76,1.28 ± 0.11
Cl.c1ccc2c(c1)CCCC2C1=NCCN1 (configuration not stated) [Tetrahydrozoline HCl],0.987 ± 0.049,1.13 ± 0.15
Nc1nc(F)nc2c1ncn2C1OC(CO)C(O)C1O (configuration not stated) [Fludarabine],0.214 ± 0.12,0.232 ± 0.026
NC(CCC(=O)NC(CS)C(=O)NCC(=O)O)C(=O)O (configuration not stated) [Glutathione],1.06 ± 0.11,1.1 ± 0.15
CC(O)CO.CCOc1ccc(Cc2cc(C3OC(CO)C(O)C(O)C3O)ccc2Cl)cc1.O (configuration not stated) [Dapagliflozin propanediol monohydrate],1.07 ± 0.13,1.14 ± 0.11
NC(CC(=O)N1CCn2c(nnc2C(F)(F)F)C1)Cc1cc(F)c(F)cc1F.O.O=P(O)(O)O (configuration not stated) [Sitagliptin phosphate monohydrate],0.836 ± 0.12,0.812 ± 0.47
